40 compounds from PubChem BioAssay (NCI) can be followed below.

About 83,000 compounds went through this panel and 20% of them were active in at least one assay; those are over-represented in the sample as a whole.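 Single-concentration screen, 48 h exposure, 96-well plates. Endpoint: percent growth. Below 10 = active.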 A number with no mark means an inactive call. Activity calls are given as the source filed them.

This assay concerns OVCAR-5 ovarian. Briefly: NCI-60 one-dose screen, 48 h (100 = growth as untreated, 0 = no growth, -100 = all killed). The note with it: 10 µM unless noted. The method, then: Growth inhibition of the OVCAR-5 human tumor cell line is measured as a screen for anti-cancer activity. Cells are grown in 96 well plates and exposed to the test compound for 48 hours. Compounds are tested at a single concentration, which is 10^-5 M for most compounds. The reported endpoint is percent growth (GI% or GIPRCNT), where numbers from 0 - 100% represent growth inhibition, and numbers from -100% - 0 represent cell death. For example, a value of 40 represents 60% growth inhibition. A value of 0 means no net growth occurred over the course of the experiment. A value of -40 indicates 40% of cells at the beginning of the experiment died by the end of the experiment. A value of -100 means all cells are dead at the end of the experiment.
NCI-60 Human Tumor Cell Lines Screen was performed using the standard one-dose NCI protocol, which is described in more detail at https://dtp.cancer.gov/discovery_development/nci-60/default.htm.
Compounds with GIPRCNT values below 10 were considered active. Activity score was based on GIPRCNT using the following formula: […]
Score is 0 for GIPRCNT values of 100 or above, 50 for GIPRCNT values of 0, and 100 for GIPRCNT values of -100.
As for `COC(=O)C12C3C(=O)N(c4ccc(OC)cc4)C(=O)C3C(c3cn(-c4ccccc4)nc3C)N1[C@H](c1cn(-c3ccccc3)nc1C)[C@@H]1C(=O)N(c3ccc(OC)cc3)C(=O)[C@@H]12` (stereo not given in full), the growth was 103%.
As for `COc1ccc(-c2c3c(nc4n[nH]c(-c5ccc(Cl)cc5)c24)-c2ccccc2C(=O)C3=O)cc1`, the figure is 51.5%; as for `CCC(C)[C@@H]1NC(=O)[C@@H]2CCCN2C(=O)[C@H](Cc2ccccc2)NC(=O)[C@@H]2CCCN2C(=O)[C@H](Cc2ccccc2)NC(=O)[C@@H]2CCCN2C(=O)[C@H](Cc2ccccc2)NC1=O` (stereo not given in full), 105%; as for `Cc1nc2sc(C(=O)Nc3cccc4c3OCCO4)c(N)c2cc1C(C)O` (stereo not given), 73.7%.
As for `COc1ccc(CCN2CCCn3c2nc2ccccc2c3=O)cc1`, the figure is 41.6%; as for `COc1ccc(-c2cc(-c3ccc(N(C)C)cc3)nc(NC(=O)c3ccncc3)n2)cc1`, 109%.
In the case of `O=[N+]([O-])c1c(F)cccc1Nc1cccc(F)c1` it was 97.3%.
Turning to `CCCCCCCCCCCCCCCCCCNC(=O)[C@H]1CSC(c2ccc(F)c(OC)c2)N1` (stereo not given in full), the growth was -87.9% (active).
In the case of `O=C(CO[N+](=O)[O-])Nc1ccc(C(=O)/C=C/c2ccc3c(c2)OCO3)cc1` it was 96.5%; in that of `O=C(O)c1c([N+](=O)[O-])cnc2ccccc12`, 99.1%; in that of `CC(=O)C1=C(O)C=C2Oc3c(C(=O)/C=C/c4cc(Cl)cc(Cl)c4)c(O)c(C)c(O)c3[C@]2(C)C1=O`, 0.163% (active).
For the compound `CSc1ccc(N=C=C(c2ccccc2)c2ccccc2)cc1`, the growth was 93.2%.
In the case of `O=C(CN1CCN(c2cc3c(cc2F)c(=O)c(C(=O)O)cn3C2CC2)CC1)Nc1nc(-c2ccc(Cl)cc2)cs1` it was 51.7%; in that of `C[C@@]1(N2C(=O)OC[C@@H]2c2ccccc2)C(=O)N([C@H](CC(=O)N2CCC(N3CCCCC3)CC2)C(=O)NCc2cccc(C(F)(F)F)c2)[C@@H]1/C=C/c1ccccc1`, 115%.
As to `COc1ccc(/C=c2/c(=O)[nH]c3nc4sc(C)c(C)c4c(=O)n23)cc1`, the growth was 105%.
As for `COc1ccc2nc3cc(Cl)ccc3c(N3CCN(c4ccnc(N5CCN(C)CC5)n4)CC3)c2c1`, the growth is 81.4%.
As for `COc1ccc(-c2nn(-c3ccccc3)cc2/C=C/C(=O)OCc2cn(-c3ccc(F)c(Cl)c3)nn2)cc1`, the figure is 106%.
As for `O=C(N/N=C/c1ccc(O)cc1O)c1cccnc1`, the figure is 77.6%; as for `O=C(COCc1c(-c2ccccc2)no[n+]1[O-])Nc1ccc(C(=O)/C=C/c2ccc3c(c2)OCO3)cc1`, 99.4%.
In the case of `Cc1ccc2cnc(N)c(C#Cc3cncc(C(=O)Nc4ccc(CN5CCN(C)CC5)c(C(F)(F)F)c4)c3)c2c1` it was -89% (active).
For the compound `CCN(CC)CC(C)(C)C(=O)/C=C/c1ccccc1`, the growth was 52.4%.
In the case of `COc1ccc(/C=N\NC(=O)CN2CCN(c3cc4c(cc3F)c(=O)c(C(=O)N/N=C/c3ccc(OC)cc3)cn4C3CC3)CC2)cc1` it was 122%.
In the case of `Clc1nc(Cl)c2c3c(sc2n1)CCCC3` it was 96.5%; in that of `COc1ccc(/C=C2\N=C3SC=C(N)N3C2=O)cc1`, 59.9%; in that of `O=C(/C=C/c1ccc(B(O)O)cc1)/C=C/c1ccc(B(O)O)cc1`, 92.8%.
As for `CCC(=O)Oc1ccc(/C(=C(\C)c2ccccc2)c2ccc(OCCN(CC)CC)cc2)cc1`, the figure is 91.7%; as for `COc1cc(/C=N/N(C)C)ccc1O`, 106%; as for `CC1(C)CC(=O)C(c2c(-c3ccccc3)[nH]c3[nH]c(=S)[nH]c(=O)c23)=C(O)C1`, 98.4%.
For the compound `NC(CC(=O)O)C(=O)OCc1ccccc1` (stereo not given), the growth is 101%.
In the case of `CCN(CC)Cc1cc(Nc2c3ccc(Cl)cc3nc3c(C)cccc23)ccc1O` it was -37.7% (active); in that of `Nc1ccc(Nc2nccc(-c3ccc4ccccc4c3)n2)cc1`, 69.1%.
As for `COc1ccc(C/C(C)=C(\c2ccc(OCCN3CCCCCC3)cc2)c2ccc(OC(=O)C3CCCCC3)cc2)cc1`, the figure is 81.9%; as for `COc1cc(NCCCCN=C(N)NC(N)=NC(C)C)c2ncccc2c1`, 87.2%.
As for `CSc1nc2sc3c(c2c(=O)n1-c1ccc(C(C)C)cc1)CCC(=O)C3`, the figure is 6.13% (active); as for `C=C1C(=O)O[C@H]2[C@H]1CC/C(Cn1cc(Cc3c[nH]c4ccccc34)nn1)=C\CC[C@@]1(C)O[C@@H]21`, 76.2%.
Regarding `O=C(O)c1ccccc1Nc1cccc(S(F)(F)(F)(F)F)c1`, the growth is 115%.
In the case of `O=C(Nc1cccc2c1C(=O)c1cccc(Nc3cccc4c3C(=O)c3cccc(NC(=O)c5ccccc5)c3C4=O)c1C2=O)c1ccccc1`, the growth is 114%.
In the case of `CCCCNC(=O)NS(=O)(=O)c1ccc(N2N=C(c3cc(C)ccc3C)CC2c2cc(OC)c(OC)c(OC)c2)cc1` (stereo not given) it was 95.9%; in that of `C/C=C/C(N)=O`, 100%; in that of `CC(C)c1c(C(=O)Nc2ccccc2)c(-c2ccccc2)c(-c2ccc(F)cc2)n1CC[C@@H]1CC=CC(=O)O1`, 57.1%.
